In PubChem BioAssay (NCATS):
Inconclusive results are not listed. Entries that show only a call come without a potency. For part of these data: Potency and affinity values are given separately. Active and inactive are the calls of the source. Where a SMILES comes first, the peptide text is derived from it. Bridges are numbered along the chain shown (N, C = ends). [ ]: non-standard residue; d: D form. The star is where a group is joined. Dab(CH2SO3H) = N[C@@H](CCNCS(=O)(=O)O)C(=O)O; X1 = CC[C@@H](C)CCCCC(=O)*; Dab = NCC[C@H](N)C(=O)O

Key:
[1] = Ebola virus entry assay, reporter ratio channel; AC50: Channel type: primary unless noted; outcome: Channel type: primary unless noted
[2] = Ebola virus entry assay, blue channel (ratio component)
[3] = Ebola virus entry cell assay, ratio channel
[4] = qHTS assay to identify small molecule inhibitors of chordoma cells - UCH-2 (AID 1259356; active means well fitted cell-killing curve with a large enough effect; further: series mostly up to about 46 µM)

**Q.** Which results are given for `C[C@@H]1O[C@@H](O[C@H]2CC[C@@]3(C)[C@H](CC[C@@H]4[C@H]3C[C@@H](O)[C@]3(C)[C@@H](C5=CC(=O)OC5)CC[C@]43O)C2)C[C@H](O)[C@@H]1O[C@H]1C[C@H](O)[C@H](O[C@H]2C[C@H](O)[C@@H](O)[C@@H](C)O2)[C@H](C)O1` (stereo in doubt)?
**A.** outcome [1]: inactive [Channel type: confirmation]; outcome [2]: inactive; AC50 [3]: 0.794 µM (active)

**Q.** Which outcome [3] does the source give for `O=C(O)C[C@H](O)C[C@H](O)/C=C/c1c(C2CC2)nc2ccccc2c1-c1ccc(F)cc1` here?
**A.** The outcome was “inactive”.

**Q.** Which results are given for `CN1C[C@H](C(=O)N[C@]2(C)O[C@@]3(O)[C@@H]4CCCN4C(=O)[C@H](Cc4ccccc4)N3C2=O)C=C2c3cccc4[nH]cc(c34)C[C@H]21`?
**A.** outcome [3]: inactive; outcome [4]: inactive

**Q.** What does the source list for `CC[C@H]1OC(=O)[C@H](C)[C@@H](O[C@H]2C[C@@](C)(OC)[C@@H](O)[C@H](C)O2)C(C)[C@@H](O[C@@H]2O[C@H](C)C[C@H](N(C)C)[C@@H]2O)[C@](C)(OC)C[C@@H](C)C(=O)[C@H](C)[C@@H](O)[C@]1(C)O` (stereo not given in full)?
**A.** outcome [1]: inactive [Channel type: confirmation]; outcome [2]: inactive; AC50 [3]: 7.94 µM (active)

**Q.** Which results are given for `CN1[C@@H]2CC[C@H]1CC(OC(c1ccccc1)c1ccccc1)C2` (stereo not given in full)?
**A.** outcome [1]: inactive [Channel type: confirmation]; outcome [2]: inactive; AC50 [3]: 3.55 µM (active)

**Q.** For `Cc1cc2nc3c(=O)[nH]c(=O)nc-3n(C[C@H](O)[C@H](O)[C@H](O)CO)c2cc1C`, which outcome [1] is on record?
**A.** The outcome was “inactive”.

**Q.** And the outcome [2]?
**A.** Its outcome is “inactive”.

**Q.** With `CC[C@@H](C)CCCCC(=O)N[C@@H](CCNCS(=O)(=O)O)C(=O)N[C@H](C(=O)N[C@@H](CCNCS(=O)(=O)O)C(=O)N[C@H]1CCNC(=O)[C@H]([C@@H](C)O)NC(=O)[C@H](CCNCS(=O)(=O)O)NC(=O)[C@H](CCNCS(=O)(=O)O)NC(=O)[C@H](CC(C)C)NC(=O)[C@@H](CC(C)C)NC(=O)[C@H](CCNCS(=O)(=O)O)NC1=O)[C@@H](C)O` (X1-[Dab(CH2SO3H)]T[Dab(CH2SO3H)][Dab][Dab(CH2SO3H)][dL]L[Dab(CH2SO3H)][Dab(CH2SO3H)]T; lactam 4-C) as the molecule, how does the outcome [3] read?
**A.** Its outcome is “inactive”.
